Among the data in PubChem BioAssay AID1578 (Sanford-Burnham Center for Chemical Genomics, 2009) are inhibition values, retold here.

SMILES strings stand for the structures. The campaign covered roughly 290,000 compounds. About 3,000 (1%) were called active. No stated cut-off is given here; in the data, active means inhibition mostly above about 36% (no sharp cut-off); inactive means mostly below about 34%. The full list was thinned out, with actives kept by preference.

This assay is described as follows: inhibition of NOD1-driven NF-kB reporter – cell-based, luminescence, uHTS, primary screen (AID 1578).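 Further: HEK-293T reporter cells stimulated with the NOD1 agonist gamma-tri-DAP.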 As to conditions: NOD1-driven NF-kB luciferase reporter cells, at 4 µM, hits give high values. A general note: Reporter assays use an easily measured gene product as a stand-in for the process of interest.
Usually inhibition stands for the relative decrease from the control value, in per cent. With `O=C(COc1ccc2ccc(=O)oc2c1)Nc1cccnc1`, the inhibition is -31.3% (inactive).

For `Cc1[nH][nH]c(=O)c1C(c1c(C)[nH][nH]c1=O)c1cn(Cc2ccccc2Cl)c2ccccc12`, the inhibition is 83.9% (active).

For `CCN1C(=O)/C(=c2\o/c(=C3\C=Cc4ccccc4N3CC)c(=O)n2CC)SC1=S`, the inhibition is 4.4% (inactive).

For the compound `O=C(CCn1c2c(c3ccccc31)CCCC2)NNC(=O)c1ccc([N+](=O)[O-])cc1`, the inhibition was -4.7% (inactive).

For the compound `Cc1cc(C)c(S(=O)(=O)c2ccccc2)c(N2CCOCC2)n1`, the inhibition is -15.6% (inactive).

Consider `COc1ccc(/C=N/Nc2nc(-c3cccc(S(=O)(=O)N4CCCC4)c3)cs2)cc1OC`, for which the inhibition is 52.7% (inactive).

In the case of `NC1=NC(=O)/C(=C/c2ccc(Br)cc2)S1`, the inhibition is 25% (inactive).

In the case of `CCCCCCN1C2=NCCN2c2ccccc21`, the inhibition was -24.5% (inactive).

On to `CSc1ccc(/C=C2\CCn3c2nc2cc(C(=O)O)ccc2c3=O)cc1`, for which the inhibition was -1.6% (inactive).

Take `O=C(COc1ccccc1)Nc1ccc(Cl)c(-c2nc3ncccc3o2)c1`: the inhibition was -25.6% (inactive).

As for `CN(Cc1cccnc1)C(=O)c1cc(COc2ccc3c(c2)CCCC3)on1`, the inhibition was -46.9% (inactive).

On to `O=C(O)c1ccccc1-n1cccc1C(=O)O`, for which the inhibition is -9.5% (inactive).

For `O=C(Nc1cccnc1Oc1ccc(Cl)cc1)c1cccc2ccccc12`, the inhibition was -9.2% (inactive).

For the compound `NC(=O)c1c(NC(NC(=O)c2ccco2)(C(F)(F)F)C(F)(F)F)sc2c1CCCC2`, the inhibition is -24.2% (inactive).

Regarding `CCCC(=O)c1ccc2c(c1)OCCO2`, the inhibition was 1.3% (inactive).

As to `CCc1nnc(NC(=O)c2ccc(NC(=O)C(C)C)cc2)s1`, the inhibition is -39.9% (inactive).

`N#C/C(=C(/O)COC(=O)c1cccnc1Cl)c1nc2ccccc2[nH]1`: the inhibition is -23.4% (inactive).

As to `Cc1cc(S(=O)(=O)Nc2ccc3c(c2)n(C)c(=O)n3C)ccc1F`, the inhibition is 0.4% (inactive).

For `CN(c1ccccc1)c1ccc(/C=C/[N+](=O)[O-])cc1`, the inhibition was 105% (active).

In the case of `[O-]/[N+](=C/c1ccc(F)cc1)c1ccc(Cl)cc1`, the inhibition is -85.9% (inactive).

In the case of `COC(=O)/C(=N/Nc1ccccc1)N1CCCc2ccccc21`, the inhibition is -10.5% (inactive).

Regarding `CC(C)(C)C1CCC(=NNC(=S)Nc2cccnc2)CC1` (stereo not drawn), the inhibition was -17.4% (inactive).

With `Fc1ccc(-c2nnc(NC3=NCCCCC3)o2)cc1`, the inhibition is 46.2% (inactive).

For `COc1ccc(Oc2cnc3ccccc3n2)cc1`, the inhibition was 60.3% (active).

For `CCCNC(=O)c1ccc(N2CCC3(CC2)CC(c2ccccc2)=NO3)c(NC(=O)c2cccc(C)c2)c1`, the inhibition was 43.2% (inactive).

Consider `O=C(Nc1cccc(Cl)c1)Nc1nnc(-c2ccncc2)s1`, for which the inhibition was 95.7% (active).

Regarding `Cc1c(C)n(CC(O)CN(CCO)CCO)c2ccccc12` (stereo not drawn), the inhibition was -21.9% (inactive).

Regarding `Cc1ccc(S(=O)(=O)n2cc(-c3ccccc3)c(N)n2)cc1`, the inhibition is -4.9% (inactive).

For `O=C(Nc1ccc(Br)cc1)c1cc(-c2ccc3c(c2)OCO3)on1`, the inhibition is -33.8% (inactive).

Consider `CC(C)(C)c1cnnn1-c1ccc(C(=O)CCl)cc1`, for which the inhibition was 77.3% (active).

Consider `CSc1ccc(C(=O)C2CCCN(C(=O)CN3CCOC3=O)C2)cc1` (stereo not drawn), for which the inhibition is -29.8% (inactive).

On to `CC(C)(C)c1ccc(Oc2ccc(N)cn2)cc1`, for which the inhibition is 65.9% (active).

Consider `CC(=O)Oc1ccc(N2C(=O)C3C4C=CC(CO)(O4)C3C2=O)cc1` (stereo not drawn), for which the inhibition is -9.3% (inactive).

Turning to `C=CCNC(=S)Nc1ccc(OC(F)F)c(Cl)c1`, the inhibition was -16.4% (inactive).

For `N/C(=N\NC(=O)c1sccc1OCc1ccc(Cl)cc1Cl)c1ccccn1`, the inhibition was -6% (inactive).

On to `CC1CCN(C(=O)C(C)Sc2nc(-c3ccccc3)cc(C(F)(F)F)n2)CC1` (stereo not drawn), for which the inhibition was 15.1% (inactive).

In the case of `O=C(CN1CC[n+]2c(-c3ccccc3)csc21)c1ccc(Br)cc1`, the inhibition is -9.1% (inactive).

As to `CC(=O)NCc1ccc(C(=O)CCl)cc1`, the inhibition is -4% (inactive).

Take `Cc1cc(C)n(C(=O)CCCCCCCC(=O)n2nc(C)cc2C)n1`: the inhibition is -26.9% (inactive).

On to `O=C(CN1C(=O)/C(=C/c2ccccc2F)Sc2ccccc21)NCC1CCCO1` (stereo not drawn), for which the inhibition is 9.1% (inactive).

Turning to `C=CCn1c(COc2ccccc2)nnc1SCC(=O)N/N=C/c1cc(Cl)ccc1O`, the inhibition was 39.9% (active).

Consider `Cc1c(C(=O)Nc2ccc3c(c2)OCO3)sc2nc(-c3ccccc3)cn12`, for which the inhibition is -35.7% (inactive).

Consider `CCOc1cc(/C=C2\COc3ccccc3C2=O)cc(Br)c1OCC(=O)N(C)C`, for which the inhibition is 54.9% (active).

Regarding `Cc1ccc(Nc2nc(-c3ccccc3)cs2)nc1`, the inhibition was -37% (inactive).

Regarding `C(=N\Nc1ccccn1)/c1c[nH]c2ccccc12`, the inhibition was 10.9% (inactive).

`N#C/C(=C(/O)c1ccccc1F)c1nc2cc(C(F)(F)F)ccc2s1`: the inhibition is -28.9% (inactive).

On to `Cc1[nH]nc(Nc2ccccc2)c1[N+](=O)[O-]`, for which the inhibition was 75.5% (active).

On to `Cn1c(Sc2ccccc2Cl)c(C=O)c2ccccc21`, for which the inhibition was 41.9% (inactive).

Turning to `CC(=O)c1cn(CC(=O)Nc2ccccc2F)c2ccccc12`, the inhibition is 14.5% (inactive).

Regarding `O=C1C(C=Nc2ccccc2O)=C(O)c2ccccc21`, the inhibition is -64.5% (inactive).

For the compound `CN(C)c1ccc(-n2cccc2/C=C/[N+](=O)[O-])cc1`, the inhibition was -0.1% (inactive).

Consider `Cc1c(C)c2ccc(O)c(CN3CCCC3)c2oc1=O`, for which the inhibition is 15.3% (inactive).

Turning to `O=C(CSc1cccc2cccnc12)OCC(=O)c1ccc(Br)cc1`, the inhibition was 3.3% (inactive).

Consider `N#C/C(=C(/O)c1ccc(-c2cccc([N+](=O)[O-])c2)o1)c1nc2ccccc2s1`, for which the inhibition was 101% (active).

Regarding `C/C(=N/OCC(=O)NCCCCCCNC(=O)CO/N=C(/C)c1cccs1)c1cccs1`, the inhibition was -2.7% (inactive).

As to `CCOC(=O)Cn1c(=O)oc2cc(S(=O)(=O)N(C)c3ccc(OC)cc3)ccc21`, the inhibition was 3.5% (inactive).

On to `O=C(Nc1ncn[nH]1)c1ccccc1O`, for which the inhibition is 1.8% (inactive).

Turning to `CCc1nnc(NC(=O)C2CCN(c3cnccn3)CC2)s1`, the inhibition was -4.1% (inactive).

`CC(C)CC(C(=O)NC(C)(C)C)N(Cc1cccs1)C(=O)c1snc(C(N)=O)c1N` (stereo not drawn): the inhibition was -13.4% (inactive).

On to `CCOC(=O)c1cnc2ccc(C)cc2c1Nc1ccc(N2CCOCC2)cc1`, for which the inhibition was -17.2% (inactive).

Consider `CC(=O)Nc1cc2ccccc2oc1=O`, for which the inhibition was -32.2% (inactive).

Regarding `CCOc1ccc2nc(Cl)c(/C=C/C(=O)c3ccco3)cc2c1`, the inhibition was 69.3% (active).

Regarding `Nc1ccc(N=Nc2ccccc2)c2cccnc12`, the inhibition was -3.3% (inactive).

On to `Cn1c(Cc2ccccc2)nnc1SCC(=O)N1CCN(c2ccccc2)CC1`, for which the inhibition was -14.3% (inactive).

`Cc1ccc(C(=O)Nc2cccc(C(F)(F)F)c2)cc1Nc1cnccn1`: the inhibition was -3.7% (inactive).

Take `O=C(Cc1ccccc1)N/N=C/c1cc(Br)cs1`: the inhibition is 1.2% (inactive).

Consider `CCC(=O)Nc1ccc(Cl)c(NC(=O)c2c(OC)cccc2OC)c1`, for which the inhibition is 7% (inactive).

As for `CCOC(=O)N1C/C(=C\c2ccccc2)C(=O)/C(=C/c2ccccc2)C1`, the inhibition is 41.1% (active).

Turning to `O=C(CCNS(=O)(=O)c1c(Cl)cccc1Cl)OCC(=O)c1ccccc1`, the inhibition was 10.5% (inactive).

In the case of `CCN(CC)Cc1c(O)ccc2c([N+](=O)[O-])c(C)n(-c3ccc(OC)cc3)c12`, the inhibition was -5.7% (inactive).

For `CCC(=O)Nc1cc2nn(-c3ccccc3)nc2cc1Cl`, the inhibition was -22.2% (inactive).

As to `Cc1ccc(-c2noc(CCC(=O)NCc3ccco3)n2)cc1`, the inhibition is -0.8% (inactive).

Take `CC(C)(C)c1ccc(NC(=O)N2CCN(c3ccc([N+](=O)[O-])cn3)CC2)cc1`: the inhibition is 29.4% (active).

For the compound `O=C(O)CC1(CC(=O)N2CCN(CCO)CC2)CCCC1`, the inhibition was -19.8% (inactive).

For the compound `O=C(Nc1ccc(OC(F)F)c(Cl)c1)Nc1ccc2c(c1)OCO2`, the inhibition is -34.5% (inactive).

With `CN1/C(=C/c2cccc[n+]2C)Sc2ccccc21`, the inhibition is -2.3% (inactive).

`CCC(=O)c1ccc(Oc2ccc(C(=O)c3ccc(C)cc3)cc2[N+](=O)[O-])cc1`: the inhibition is 40.1% (inactive).

In the case of `CCC(=O)Nc1cccc2c1C(=O)N(C)C2=O`, the inhibition was 83.2% (active).

For `Cc1cc(C)c2nc3nc(C)c(C)cc3c(N)c2c1`, the inhibition was -27.3% (inactive).

On to `O=C(N/N=C/c1ccc(Cl)cc1Cl)C(=O)NC1CC1`, for which the inhibition is -3.9% (inactive).

Turning to `CC(C)OC(=O)c1cc2c(=O)[nH]c(C(Cl)(Cl)Cl)nc2o1`, the inhibition was -25.8% (inactive).

For `CC/C(=N\NC(=S)Nc1cccc(C)c1)c1ccccc1`, the inhibition is 48.5% (active).

For the compound `COc1cccc2c1OC1(C)CC2/C(=C(\C)O)C(=O)N1` (stereo not drawn), the inhibition is -20.8% (inactive).

`O=C(O)CN1CCCCCC1=O`: the inhibition was -31.2% (inactive).

In the case of `N#C/C(=C\c1ccc([N+](=O)[O-])cc1)c1nc(C2CC2)cs1`, the inhibition was -14.9% (inactive).

With `CS(=O)(=O)N(CC(=O)Nc1cccnc1)c1ccc2c(c1)OCCO2`, the inhibition was -12.2% (inactive).

As to `CC(NC(=S)Nc1ccc(OC(F)F)c(Cl)c1)C(C)(C)C` (stereo not drawn), the inhibition is -14.8% (inactive).

For the compound `Cc1ccc(S(=O)(=O)Nc2nc3ccccc3nc2N2CCN(c3ccccc3F)CC2)cc1`, the inhibition is 5.2% (inactive).

`COc1ccc([C@@H]2[C@@H]3C(=O)N(C(C)(C)C)C(=O)[C@@H]3[C@]3(Cc4ccc(Cl)cc4)C(=O)N(c4cccc(C)c4)C(=O)N23)cc1`: the inhibition was 13.2% (inactive).

For `CCOC(=O)c1c(C2CC2)csc1NC(=O)COC(=O)c1cc(OC)c(OC)cc1[N+](=O)[O-]`, the inhibition is -39.9% (inactive).

Regarding `Cc1ccc(C(=O)CSc2nc(C)cc(=O)[nH]2)cc1`, the inhibition was -3.4% (inactive).

In the case of `Cc1ccc(/C=C/C(=O)c2c(C)nc3ccccn23)cc1`, the inhibition is -11.3% (inactive).

Turning to `Cc1cc(/C=C2/C(=O)NN(c3ccccc3)C2=O)c(C)n1-c1cccc(O)c1`, the inhibition is -15.4% (inactive).
